ROMK mod: ROMK potassium channel modulators, primary screen, cell-based, thallium flux, MLSMR library; Tet-inducible ROMK, thallium flux fluorescence; actives lie on both sides; B-score at 10 µM; 130,000 compounds, 2% hits;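 active = signal ratio slope over the read window, or its plate-corrected B-score, at least 3 SD from the plate mean, either direction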;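 also: B-score of the F/F0 ratio slope over 7 to 12 s after thallium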
Target sequence (P48048 whole entry, looked up): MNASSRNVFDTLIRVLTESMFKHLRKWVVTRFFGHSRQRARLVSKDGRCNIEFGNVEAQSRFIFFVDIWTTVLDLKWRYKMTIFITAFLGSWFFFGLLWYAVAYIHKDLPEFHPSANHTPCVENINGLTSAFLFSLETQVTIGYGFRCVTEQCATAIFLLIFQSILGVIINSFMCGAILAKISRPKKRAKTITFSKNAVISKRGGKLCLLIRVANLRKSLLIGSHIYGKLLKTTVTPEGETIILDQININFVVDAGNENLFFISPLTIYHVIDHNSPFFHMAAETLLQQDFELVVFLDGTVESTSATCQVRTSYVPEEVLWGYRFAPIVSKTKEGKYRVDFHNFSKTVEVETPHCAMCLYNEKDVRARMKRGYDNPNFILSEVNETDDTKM
WT yeast gro inh: growth inhibition of WT strain, primary screen, mitochondrial fusion inhibitor project, WT and mutant strains, chemical genetic; mitochondrial fusion phenotypic screen; inhibition, % at 10 µM; 190,000 compounds, 2.1% hits; in the data active = inhibition above about 58%; tested in S. cerevisiae
PERK inhibitor: block of dimerizer-induced PERK translation repression, primary screen, PERK inhibitor project, CHO PERK-DD cells, SEAP luminescence, HTS; Eukaryotic translation initiation factor 2-alpha kinase 3 (Homo sapiens), Q9NZJ5; CHO PERK-DD fusion, SEAP luminescence translation reporter; inhibition, % at 5.6 µM; 220,000 compounds, 0.17% hits;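 active = inhibition above the mean inhibition of all tested compounds plus 3 SD, set separately per screening campaign, cut at about 2.9% in these data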;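 also: PERK kinase domain activated by AP20187 dimerizer at 100 nM; 0% = DMSO with dimerizer and 100% = rapamycin at 8.4 µM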
Arbovirus inh: antivirals against arbovirus infection, primary screen, cell-based, full library, 10K replicate subset; 200,000 compounds, 0.37% hits; inhibition, % at 10 µM; arbovirus infection cell-based antiviral screen; in the data active = inhibition above about 30%
* hit, by the source's call; nt = no result given. Most compounds without a hit are left out; they make up all but 3.3% or so of the library.

SMILES	ROMK mod	WT yeast gro inh	PERK inhibitor	Arbovirus inh
COc1ccccc1-n1c(C)cc(/C=C2/C(=N)N3C(=NC2=O)SN=C3S(C)(=O)=O)c1C	0.95	-11	0	35*
O=C(CC(=O)c1cc(Cl)ccc1O)c1ccccc1	nt	62	0	0
COc1ccc(-c2nc3ccccc3s2)cc1O	-0.064	59*	0	18
COc1ccccc1NC(=O)/C(C#N)=C/c1c(C)nn(-c2ccc(F)cc2)c1Cl	nt	-1	1	-14
COc1ccc(-n2c(=S)[nH]c3sc4c(c3c2=O)CCN(C)C4)cc1	0.44	nt	0	nt
Fc1ccccc1N1CCN(Cc2nc(-c3ccc(Cl)cc3Cl)no2)CC1	nt	5	1	31*
Cn1c(NC(=O)C2CCCO2)cc(=O)n(C)c1=O (centres undefined)	nt	13	1	-1
COC(=O)c1c(N(S(C)(=O)=O)S(C)(=O)=O)sc2c1CCN(c1ncc(C(F)(F)F)cc1Cl)C2	nt	56	0	48*
COc1cccc(O[C@@H]2O[C@@H]3COC(C)(C)O[C@H]3[C@H](O)[C@H]2NC(C)=O)c1	nt	-13	0	0
CC(C)S(=O)(=O)c1nsc2nc(=O)c(/C=C3\C=Nc4ccccc43)c(N)n12	1.7	3	0	37*
COc1ccc(C(=O)CN2C(=O)c3ccccc3S2(=O)=O)cc1	nt	nt	2	nt
CCc1ccc(N2C(=O)CN(Cc3cccs3)C2=S)cc1	0.03	-2	0	1
Cc1ccc(-c2cc3nn(-c4ccccc4)c(N)c3c(=O)o2)cc1	nt	-16	-1	-1
O=C(NC(=S)N1CCN(c2nc(-c3ccccc3)cs2)CC1)c1cncc(Br)c1	4.8*	53	0	-15
Cc1nc(-c2ccc(NC(=O)c3ccccc3Br)cc2)cs1	0.2	13	-1	-11
COc1cccc(C2Nc3c(F)cc(Br)cc3C3C=CCC32)c1OC (centres undefined)	-0.18	66*	1	1
COc1ccc(Nc2nnc(C)c(=O)[nH]2)c(OC)c1	-1	nt	4.2*	nt
Cc1c2c(nc3ccccc13)CCC(C(C)(C)C)C2 (centres undefined)	-0.3	68*	0	-9
CC(/C=N/Nc1nc2ccccc2[nH]1)=C\c1ccccc1	nt	90*	-1	4
O=C(O)C1C2C=CC(C2)C1C(=O)NCCCN1CCOCC1 (centres undefined)	nt	-18	3.0*	-1
O=C1NCCc2c1[nH]c1ccccc21	nt	-16	0	4
CCOC(=O)N1CCC(NC(=O)c2ccc(CNS(=O)(=O)c3ccc(F)cc3)cc2)CC1	nt	-8	2	-5
O=C(CSC1=NC2(CCCCCC2)N=C1c1ccccc1)Nc1ccc2c(c1)OCCO2	-0.12	58*	-1	-1
CCCCNCCOCCOc1ccc(Cl)cc1Br	-2.8	49	-1	-37
CC1CCCN(c2nc(-c3cccnc3)nc3scc(-c4ccccc4)c23)C1 (centres undefined)	-1.5	61*	-1	-35
SMILES	ROMK mod	WT yeast gro inh	PERK inhibitor	Arbovirus inh
O=C(CSc1nnc(NC(=O)c2c(F)cccc2F)s1)Nc1ccc(F)cc1	0.5	-15	0	37*
S=C(Nc1ccc(Cl)cc1Cl)Nc1ccccc1Oc1ccccc1	nt	6	2	-5
CC(C)(C)NS(=O)(=O)c1cnc(Cl)c(Cl)c1	nt	60*	1	4
On1onc2c3cc(-c4ccccc4)nc3ccc21	nt	81*	1	-24
CCOP(=O)(OCC)c1nc(-c2cccc3ccccc23)oc1NCCc1ccc(OC)cc1	nt	70*	-1	-30
O=C(Nc1ccccc1)c1ccccc1O	nt	11	0	10
Cc1ccc(C(=O)N2CCN(c3ccccc3Cl)CC2)cc1[N+](=O)[O-]	0.57	76*	0	10
S=C(NCc1ccccc1)NC1CCCc2ccccc21 (centres undefined)	nt	72*	0	12
O=C(c1ccccc1Cl)N(Cc1ccc(Br)cc1)N1C(=O)CCCC1=O	nt	3	-1	-1
Cc1cc(C(=O)Nc2ncn(Cc3ccc(F)cc3)n2)ccc1[N+](=O)[O-]	nt	nt	1	nt
Cc1cc(C(=O)Nn2c(-c3ccc(Br)cc3)nc3ccccc3c2=O)ccc1[N+](=O)[O-]	-1.4	68*	1	-2
CC12COC3(C(=O)Nc4ccc(F)cc4)CC1CCC32C (centres undefined)	nt	-12	1	4
N#CC1=C(N)NC(SCC(=O)Nc2ccc(Br)cc2)=C(C#N)C12CCCCC2	-2.3	20	0	-22
Cc1ccc(F)c(NC(=O)/C(C#N)=C(\O)c2ccc(C(C)(C)C)cc2)c1	5.7*	10	1	15

Bioassay records: PubChem, several laboratories
